Measured values taken from PubChem BioAssay.
Values joined by “and” are separate entries in the source; they are usually repeats but may differ in a detail not shown here. Equal values may be shown once. The list shows a part of the results. Active and inactive are the calls of the source. Unless noted, no stated cut-off is given here; in the data, active means inhibition above about 20%; inactive means the rest.

How the values were obtained:
[1] = system: TLR4-MyD88 interaction (human), BLA complementation; test: disruptors of TLR4 binding to MyD88 – cell-based, HeLa CL3-4, BLA complementation, FRET ratio, confirmation (AID 941;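 active means mean inhibition across three repeat runs above about 25% carried over from the earlier screen, limit read from the data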;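 further: plate controls were DMSO only for no effect and clavulanic acid blocking BLA at full dose for full effect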); settings: CCF4 FRET ratio, at 8.4 µM, active compounds read high
[2] = BLA reporter interference in HeLa cells – cell-based, full-length BLA, CCF4 FRET ratio, artefact control for TLR4-MyD88 binding inhibitor project, confirmation (AID 1237;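 active means mean inhibition over three repeats above about 26% taken from the earlier screen, limit read from the data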;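 further: HeLa cells stably expressing beta-lactamase reporter as counterscreen for TLR4-MyD88 inhibitors; 0% = DMSO and 100% = clavulanic acid full inhibition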); settings: at 8.4 µM, active compounds read high
[3] = biological target: Insulin-degrading enzyme (Homo sapiens) (UniProt P14735); test: cellular IDE Abeta-cleavage inhibition – fluorescence polarization, HEK cells, FAbetaB substrate, confirmation (AID 435028;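 active means mean inhibition across triplicate wells above the cutoff set by the earlier primary insulin-degrading enzyme screen, cut at about 16% in these data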;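 further: 0% = DMSO wells and 100% = 60 µM reference IDE inhibitor Ii1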); settings: at 5.59 µM, active compounds read high
[4] = HEK cell viability loss – luminescence, cytotoxicity control for IDE inhibitor project (AID 449730; in the data active means inhibition above about 22%;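 further: 0% = vehicle wells and 100% = reference cytotoxic drug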); settings: HEK293 cytotoxicity, ATP luminescence; at 5.59 µM; active compounds read high
[5] = biological target: Nuclear receptor coactivator 3 (Homo sapiens) (UniProt Q9Y6Q9); test: NCOA3 GAL4-fusion reporter inhibition – cell-based, luminescence, quadruplicate, confirmation (AID 588792;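 active means mean inhibition over 43.08%, the solvent-only control mean plus 3 SD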;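 further: 0% = DMSO treated cells and 100% = gossypol at 36 µM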); settings: HEK293 GAL4-SRC3 luciferase reporter, at 3.6 µM, active compounds read high
[6] = system: transactivating tegument protein VP16 (Human herpesvirus 1), Gal4-VP16 luciferase reporter; test: repression of VP16-driven luciferase reporter – cell-based, luminescence, high throughput, counter-screen for SRC3 inhibitor project (AID 588794; in the data active means inhibition above about 30%); settings: mammalian cells, at 3.6 µM, active compounds read high
[7] = biological target: Nuclear receptor coactivator 1 (Homo sapiens) (UniProt Q15788); test: NCOA1 GAL4-fusion reporter inhibition – cell-based, luminescence, quadruplicate, confirmation (AID 588820;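 active means mean inhibition above 46.68%, the untreated control wells mean plus 3 SD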;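 further: 0% = DMSO wells and 100% = gossypol 36 µM treated wells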); settings: HEK293 GAL4-SRC1 luciferase reporter, at 3.6 µM, active compounds read high
[8] = repression of VP16-driven luciferase reporter – cell-based, luminescence, high throughput, counter-screen for SRC1 inhibitor project (AID 588824; in the data active means inhibition above about 25%); settings: cell-based VP16 transactivation luciferase luminescence; at 3.6 µM; active compounds read high
[9] = biological target: Photoreceptor-specific nuclear receptor (Homo sapiens) (UniProt Q9Y5X4); test: retest of NR2E3-NCOR disrupting agonists – cell-based, luminescence, CHO-S two-hybrid, confirmation (AID 624378;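 active means average inhibition above a cutoff equal to the mean inhibition of all tested compounds plus one SD, cut at about 70% in these data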;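 further: 0% = DMSO in NR2E3 cells and 100% = DMSO in cells lacking NR2E3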); settings: CHO-S mammalian two-hybrid NR2E3-NCOR, luciferase luminescence; at 3.98 µM; active compounds read high
[10] = nonselective effects on VP16 transactivation – cell-based, luminescence, CHO-S, high throughput, counter-screen for NR2E3 agonist project, confirmation (AID 624379;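 active means mean inhibition above a cutoff equal to the average over all tested compounds plus one standard deviation, cut at about 70% in these data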;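 further: 0% = DMSO with VP16-transfected cells and 100% = DMSO with cells lacking VP16; higher means less reporter light so more repression of VP16 activity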); settings: CHO-S GAL4-VP16 luciferase reporter, at 3.98 µM, active compounds read high
[11] = VP16-driven transactivation reporter suppression – cell-based, luminescence, HEK293, counter-screen for COUP-TFII antagonist project (AID 687007; in the data active means inhibition above about 13%); settings: HEK293 Gal4-VP16 luciferase reporter, at 8.5 µM, active compounds read high
[12] = biological target: COUP transcription factor 2 (Homo sapiens) (UniProt P24468); test: retest of COUP-TFII reporter suppressors – cell-based, luciferase reporter, HEK293, triplicate, confirmation (AID 687008;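 active means mean inhibition over three repeats above a set limit taken from the earlier primary screen, cut at about 38% in these data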;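 further: 100% = cells given the luciferase reporter alone without the COUP-TF2 vector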); settings: HEK293 NGFI-A luciferase reporter, luminescence; at 8.5 µM; active compounds read high
[13] = system: HIV-1 integrase (multimerization); test: stimulation of HIV-1 integrase oligomerization – biochemical, TR-FRET, counter-screen for LEDGF/p75 integration inhibitor project (AID 1053131; in the data active means activation above about 8.9%); settings: TR-FRET HIV-1 integrase multimerization, at 7.7 µM, active compounds read high
[14] = compounds disturbing TR-FRET signal readout – biochemical, HIV-1 IN multimerization, artefact control for LEDGF/p75-dependent integration inhibitor project, confirmation (AID 1053135;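 active means inhibition above the mean over all tested compounds plus 3 SD, which no compound reached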;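 further: 0% = integrase with antibodies and DMSO and 100% = antibodies without integrase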); settings: TR-FRET optical interference counterscreen, at 7.7 µM, active compounds read high
[15] = system: HIV-1 integrase / human LEDGF/p75 complex; test: blockers of LEDGF/p75-dependent integrase activity – biochemical, TR-FRET, confirmation (AID 1053136; in the data active means inhibition above about 14%); settings: TR-FRET LEDGF/p75-dependent HIV-1 integration, at 3.7 µM, active compounds read high
[16] = potentiators of IFN-gamma STAT1 reporter activity – cell-based, HTS, luciferase reporter, confirmation (AID 1262;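 active means activation above a set limit carried over from the earlier primary STAT1 screen, cut at about 140% in these data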;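 further: simple ratio to median IFN-gamma plus DMSO wells so 0% means no light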); settings: NIH 3T3 STAT1-luciferase reporter, IFN-gamma potentiation, luminescence; at 5.7 µM; active compounds read high; 100% = IFN-gamma EC80 alone, no compound
[17] = enhancement of NF-kB transcriptional signalling – cell-based, HEK293T, luciferase luminescence, TNF-alpha, counter-screen for STAT1 activator project (AID 1306;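 active means activation above the mean of solvent-only control wells plus 3 SD, set per campaign, cut at about 130% in these data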;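 further: TNF-alpha given at a submaximal dose yielding about 80% of full reporter signal; values are well signal over median control so 100% means no change and 0% no light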); settings: HEK293T NF-kB luciferase reporter, TNF-alpha stimulated, at 5.7 µM, active compounds read high, 100% = TNF-alpha with vehicle only
[18] = biological target: Signal transducer and activator of transcription 3 (Homo sapiens) (UniProt P40763); test: enhancers of IL-6 STAT3 transcription – U3A cells, luciferase, luminescence, counter-screen for STAT1 activator project, confirmation (AID 1316;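 active means activation above the solvent-only control well mean plus 3 SD, set per plate batch, cut at about 110% in these data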;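 further: 0% = no luminescence and 100% = median IL-6 plus DMSO wells; higher means more STAT3 reporter activation so hits are non-selective activators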); settings: U3A cells STAT3-luciferase reporter, IL-6, luminescence; at 5.7 µM; active compounds read high; 100 = IL-6 alone, no compound effect; cells lack STAT1
[19] = reduced OD of T4-infected AddAB+ E. coli – absorbance, E. coli V3065, T4 phage, triplicate, AddAB inhibitor project, confirmation (AID 488942;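 active means mean inhibition above a set limit taken from the earlier primary screen, cut at about 13% in these data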;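 further: higher means less bacterial growth since AddAB block lets phage replicate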); settings: E. coli V3065 expressing H. pylori AddAB, at 11.9 µM, active compounds read high, T4 phage with gene 2 nonsense mutations
[20] = reduced OD of phage-infected RecBCD+ V66 E. coli – absorbance, mutant T4 phage, counter-screen for AddAB inhibitor project (AID 488955;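 active means mean inhibition above the mean of solvent-only control wells plus 3 SD, cut at about 4% in these data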;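 further: optical density read after an 18 h incubation at 37 °C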); settings: OD growth, at 11.9 µM, active compounds read high
[21] = bacterial growth inhibitors – absorbance, counter-screen for AddAB inhibitor project, confirmation (AID 488956; in the data active means inhibition above about 25%); settings: bacterial viability, absorbance (AddAB counterscreen); at 11.9 µM; active compounds read high
[22] = reduced OD of V66 E. coli with T4 gene 2 phage – absorbance, RecBCD inhibitor project, confirmation (AID 651982;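 active means mean inhibition over triplicates exceeding the hit threshold derived in the original primary screen, cut at about 11% in these data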); settings: E. coli V66 + T4 2- phage, growth OD; at 11.9 µM; active compounds read high
[23] = bacterial growth inhibition – absorbance, high throughput, counter-screen for RecBCD inhibitor project (AID 651983);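 further: E. coli strain V66 grown with compound alone and no phage infection; 0% = bacteria with DMSO vehicle only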; settings: E. coli viability, absorbance (OD) growth; at 11.9 µM; active compounds read high
[24] = reduced optical density, T4-challenged addAB+ bacteria – absorbance, E. coli V3065, T4 phage, counter-screen for RecBCD inhibitor project, confirmation (AID 651984;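 active means mean inhibition above the solvent-only control wells' mean plus 3 SD, cut at about 22% in these data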;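 further: higher means less bacterial growth from phage killing when AddAB is blocked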); settings: E. coli expressing H. pylori AddAB + T4 phage, OD growth; at 11.9 µM; active compounds read high; gene 2 mutant T4, recBCD-deleted host
[25] = BSA probe fluorescence interference – biochemical, TAMRA-labeled BSA, counter-screen for TCR-CD3 interaction inhibitor project (AID 652035; in the data active means inhibition above about 23%;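 further: 0% = buffer low control and 100% = reference high control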); settings: TAMRA-labeled BSA probe fluorescence counterscreen; at 9.4 µM; active compounds read high
[26] = system: T-cell receptor (TCR)-CD3 interaction, human; test: blockers of TCR binding to CD3 – biochemical, fluorescence, TAMRA-labeled TCR probe, confirmation (AID 652036; in the data active means inhibition above about 19%); settings: TAMRA-labeled TCR probe fluorescence binding assay; at 9.4 µM; active compounds read high

Sequence of Nuclear receptor coactivator 1 (Homo sapiens) (Q15788 whole entry, looked up, the tested form may be a part): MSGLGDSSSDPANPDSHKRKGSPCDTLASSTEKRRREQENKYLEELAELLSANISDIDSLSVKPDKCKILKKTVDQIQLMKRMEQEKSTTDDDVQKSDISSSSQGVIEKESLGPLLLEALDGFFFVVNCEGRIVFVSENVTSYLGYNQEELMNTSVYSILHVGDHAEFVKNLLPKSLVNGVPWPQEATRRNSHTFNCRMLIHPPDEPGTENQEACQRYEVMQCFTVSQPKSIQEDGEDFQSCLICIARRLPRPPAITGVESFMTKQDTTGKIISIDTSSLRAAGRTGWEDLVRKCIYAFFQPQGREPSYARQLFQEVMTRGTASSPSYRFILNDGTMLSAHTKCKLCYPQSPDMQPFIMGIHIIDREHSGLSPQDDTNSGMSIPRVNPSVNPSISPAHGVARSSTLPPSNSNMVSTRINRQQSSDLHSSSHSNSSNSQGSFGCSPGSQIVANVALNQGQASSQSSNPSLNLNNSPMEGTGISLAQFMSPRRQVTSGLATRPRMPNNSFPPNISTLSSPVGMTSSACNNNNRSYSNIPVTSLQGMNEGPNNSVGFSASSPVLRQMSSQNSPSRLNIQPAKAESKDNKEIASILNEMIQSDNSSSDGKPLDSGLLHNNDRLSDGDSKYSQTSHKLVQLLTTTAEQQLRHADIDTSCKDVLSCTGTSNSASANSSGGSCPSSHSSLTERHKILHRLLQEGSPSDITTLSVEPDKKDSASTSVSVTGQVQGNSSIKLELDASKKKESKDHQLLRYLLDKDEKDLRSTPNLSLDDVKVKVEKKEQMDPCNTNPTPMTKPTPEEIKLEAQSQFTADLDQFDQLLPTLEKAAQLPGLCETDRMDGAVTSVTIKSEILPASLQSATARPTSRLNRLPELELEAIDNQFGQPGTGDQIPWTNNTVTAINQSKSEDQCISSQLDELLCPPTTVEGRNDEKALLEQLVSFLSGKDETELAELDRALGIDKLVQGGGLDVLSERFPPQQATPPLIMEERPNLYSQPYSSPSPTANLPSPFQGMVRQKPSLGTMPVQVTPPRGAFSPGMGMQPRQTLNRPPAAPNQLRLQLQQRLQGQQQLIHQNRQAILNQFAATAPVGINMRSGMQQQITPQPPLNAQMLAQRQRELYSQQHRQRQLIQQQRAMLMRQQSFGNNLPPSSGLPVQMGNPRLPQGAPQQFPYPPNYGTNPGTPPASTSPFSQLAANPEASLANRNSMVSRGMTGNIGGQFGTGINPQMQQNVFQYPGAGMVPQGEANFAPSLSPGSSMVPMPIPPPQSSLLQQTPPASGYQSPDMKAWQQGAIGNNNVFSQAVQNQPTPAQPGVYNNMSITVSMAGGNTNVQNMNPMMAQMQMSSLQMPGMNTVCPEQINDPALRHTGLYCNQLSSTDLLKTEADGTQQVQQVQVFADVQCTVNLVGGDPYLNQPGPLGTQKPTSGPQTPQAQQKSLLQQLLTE
Sequence of Nuclear receptor coactivator 3 (Homo sapiens) (Q9Y6Q9 whole entry, looked up, the tested form may be a part): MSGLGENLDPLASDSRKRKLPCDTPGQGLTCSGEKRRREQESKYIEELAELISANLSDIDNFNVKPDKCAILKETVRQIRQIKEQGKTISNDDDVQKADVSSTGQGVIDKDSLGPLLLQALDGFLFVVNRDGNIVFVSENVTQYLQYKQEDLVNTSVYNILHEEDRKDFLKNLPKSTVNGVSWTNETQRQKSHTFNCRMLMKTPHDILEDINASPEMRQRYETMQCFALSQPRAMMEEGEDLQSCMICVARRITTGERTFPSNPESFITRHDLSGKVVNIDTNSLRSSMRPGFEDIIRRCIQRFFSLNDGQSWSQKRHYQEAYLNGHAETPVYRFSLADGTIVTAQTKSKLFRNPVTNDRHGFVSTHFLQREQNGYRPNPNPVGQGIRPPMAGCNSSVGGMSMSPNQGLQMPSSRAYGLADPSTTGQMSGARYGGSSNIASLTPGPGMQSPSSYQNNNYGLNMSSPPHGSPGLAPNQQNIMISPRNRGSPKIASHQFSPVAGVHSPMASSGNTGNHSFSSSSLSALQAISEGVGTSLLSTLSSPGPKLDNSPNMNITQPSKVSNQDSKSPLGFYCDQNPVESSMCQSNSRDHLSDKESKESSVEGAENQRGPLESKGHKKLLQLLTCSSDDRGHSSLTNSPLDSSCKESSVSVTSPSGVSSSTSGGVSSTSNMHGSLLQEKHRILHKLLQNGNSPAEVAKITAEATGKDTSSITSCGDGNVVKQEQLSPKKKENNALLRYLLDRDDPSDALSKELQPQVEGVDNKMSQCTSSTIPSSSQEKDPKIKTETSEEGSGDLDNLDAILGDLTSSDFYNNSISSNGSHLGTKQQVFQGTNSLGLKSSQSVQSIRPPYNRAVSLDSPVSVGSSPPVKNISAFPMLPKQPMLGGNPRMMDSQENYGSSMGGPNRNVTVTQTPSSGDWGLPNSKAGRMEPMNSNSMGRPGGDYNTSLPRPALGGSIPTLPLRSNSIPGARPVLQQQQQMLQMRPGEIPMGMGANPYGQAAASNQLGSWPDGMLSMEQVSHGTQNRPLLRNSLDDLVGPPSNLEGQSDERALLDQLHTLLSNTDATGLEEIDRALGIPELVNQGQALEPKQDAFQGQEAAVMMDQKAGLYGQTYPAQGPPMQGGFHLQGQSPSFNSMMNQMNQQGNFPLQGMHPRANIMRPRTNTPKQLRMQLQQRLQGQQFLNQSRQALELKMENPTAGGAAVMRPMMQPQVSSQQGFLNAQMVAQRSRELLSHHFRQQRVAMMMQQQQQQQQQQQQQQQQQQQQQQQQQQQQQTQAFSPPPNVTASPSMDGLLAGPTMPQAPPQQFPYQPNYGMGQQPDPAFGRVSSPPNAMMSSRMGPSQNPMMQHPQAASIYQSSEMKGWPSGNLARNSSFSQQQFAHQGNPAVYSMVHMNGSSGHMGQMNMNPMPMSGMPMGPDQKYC
Sequence of Insulin-degrading enzyme (Homo sapiens) (P14735 whole entry, looked up): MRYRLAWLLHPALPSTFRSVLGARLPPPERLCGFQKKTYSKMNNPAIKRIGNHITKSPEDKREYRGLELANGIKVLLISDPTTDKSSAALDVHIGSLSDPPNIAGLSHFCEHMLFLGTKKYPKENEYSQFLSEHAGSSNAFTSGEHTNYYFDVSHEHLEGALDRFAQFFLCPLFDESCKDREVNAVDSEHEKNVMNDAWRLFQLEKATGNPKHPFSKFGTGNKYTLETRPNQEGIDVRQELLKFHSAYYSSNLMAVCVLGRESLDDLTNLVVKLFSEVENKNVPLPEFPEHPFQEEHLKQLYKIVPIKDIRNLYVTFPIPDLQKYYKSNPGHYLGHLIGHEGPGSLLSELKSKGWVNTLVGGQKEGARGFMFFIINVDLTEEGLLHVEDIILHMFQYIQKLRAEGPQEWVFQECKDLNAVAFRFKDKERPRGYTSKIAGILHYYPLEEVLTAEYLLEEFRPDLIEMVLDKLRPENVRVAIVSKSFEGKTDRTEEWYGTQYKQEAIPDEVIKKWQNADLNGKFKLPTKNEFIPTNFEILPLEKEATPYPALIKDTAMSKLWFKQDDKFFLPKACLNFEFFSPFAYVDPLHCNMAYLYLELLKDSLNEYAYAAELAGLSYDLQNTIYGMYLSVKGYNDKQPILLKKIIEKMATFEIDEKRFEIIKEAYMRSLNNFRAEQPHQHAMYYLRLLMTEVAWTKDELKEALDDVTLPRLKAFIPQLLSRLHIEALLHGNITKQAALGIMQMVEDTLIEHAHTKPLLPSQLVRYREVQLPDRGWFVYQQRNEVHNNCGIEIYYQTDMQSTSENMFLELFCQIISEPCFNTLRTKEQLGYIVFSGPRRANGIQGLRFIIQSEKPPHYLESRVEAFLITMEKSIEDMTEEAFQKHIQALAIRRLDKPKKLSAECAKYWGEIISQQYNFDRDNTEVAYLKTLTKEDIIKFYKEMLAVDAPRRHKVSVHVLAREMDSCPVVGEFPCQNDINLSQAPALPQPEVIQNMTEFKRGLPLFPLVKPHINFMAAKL
Sequence of COUP transcription factor 2 (Homo sapiens) (P24468 whole entry, looked up): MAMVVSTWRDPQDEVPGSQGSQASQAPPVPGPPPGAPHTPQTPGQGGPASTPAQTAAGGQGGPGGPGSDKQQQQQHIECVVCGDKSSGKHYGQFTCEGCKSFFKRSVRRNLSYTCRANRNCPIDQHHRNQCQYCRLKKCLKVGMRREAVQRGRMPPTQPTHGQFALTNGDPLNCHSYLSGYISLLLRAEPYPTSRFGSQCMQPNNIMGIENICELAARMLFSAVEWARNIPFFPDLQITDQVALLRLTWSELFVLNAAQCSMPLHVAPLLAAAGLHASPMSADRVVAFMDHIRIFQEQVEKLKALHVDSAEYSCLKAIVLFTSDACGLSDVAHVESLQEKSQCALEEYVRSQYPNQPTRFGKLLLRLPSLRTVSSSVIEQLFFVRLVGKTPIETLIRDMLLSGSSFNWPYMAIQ
Sequence of Photoreceptor-specific nuclear receptor (Homo sapiens) (Q9Y5X4 whole entry, looked up): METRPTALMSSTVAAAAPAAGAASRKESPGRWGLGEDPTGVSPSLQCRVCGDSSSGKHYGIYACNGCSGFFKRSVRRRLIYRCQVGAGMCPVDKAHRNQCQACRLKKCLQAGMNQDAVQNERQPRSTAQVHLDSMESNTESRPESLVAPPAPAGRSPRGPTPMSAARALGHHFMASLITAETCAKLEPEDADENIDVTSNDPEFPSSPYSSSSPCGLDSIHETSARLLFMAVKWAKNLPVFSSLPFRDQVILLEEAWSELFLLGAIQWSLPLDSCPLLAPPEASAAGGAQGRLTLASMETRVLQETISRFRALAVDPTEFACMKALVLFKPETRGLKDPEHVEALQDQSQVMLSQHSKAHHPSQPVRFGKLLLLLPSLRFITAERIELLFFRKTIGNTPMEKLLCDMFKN

C[n+]1ccc(/C=C/c2c[nH]c3ccccc23)cc1
active: inhibition [1] 26.1% | inhibition [2] 42.1% | inhibition [3] 42.6%
inactive: inhibition [4] 13.1%

COc1ccc2c(c1)c(=Cc1ccc(N(C)C)cc1)c1cc(-c3ccccc3)[n+](C)n12
active: inhibition [5] 68.3% | inhibition [6] 82% | inhibition [7] 69.4% | inhibition [8] 83.8% | inhibition [9] 99% | inhibition [10] 81.4% | inhibition [11] 40.1% | inhibition [12] 86.4%
inactive: activation [13] 6.29% | inhibition [14] -22.4% | inhibition [15] -6.4%

CN(c1ccc(C(=O)NCCC2=CCCCC2)cc1)S(C)(=O)=O
inactive: activation (% of control) [17] 124%
active: activation (% of control) [16] 177% | activation (% of control) [18] 121%

C=CC1=C(C(=O)O)N2C(=O)[C@@H](NC(=O)/C(=N/OCC(=O)O)c3csc(N)n3)[C@H]2SC1
inactive: inhibition [25] 6.41% | inhibition [14] -213%
active: inhibition [19] 102% | inhibition [20] 100% | inhibition [21] 101% | inhibition [22] 100% | inhibition [23] 101% | inhibition [24] 101% | inhibition [26] 20% | activation [13] 42.3% | inhibition [15] 90.4%

COC(=O)Cc1cc(=O)n(-c2nc3ccccc3s2)[nH]1
inactive: inhibition [1] -4.76% | inhibition [2] 4.99%

CO/N=C(\C(=O)N[C@@H]1C(=O)N2C(C(=O)O)=C(COC(C)=O)CS[C@H]12)c1csc(N)n1 (stereo in doubt)
active: inhibition [19] 99.2% and 97% | inhibition [20] 99.5% and 97.6% | inhibition [21] 99.6% and 98.1% | inhibition [22] 100% and 96.2% and 102% | inhibition [23] 102% and 97.1% and 103% | inhibition [24] 102% and 96.3% | inhibition [15] 42.8%
inactive: activation [13] 0.25% | inhibition [14] -1.28%
